Consider four compounds from PubChem BioAssay (EPA / NIEHS).

Read-out in assay [1]: Phosphatase and tensin (PTEN), PTEN (gene 5728)
As to the kind of experiment: LTEA_HepaRG_PTEN: Life Technologies and Expression Analysis (LTEA) Assay for Phosphatase and tensin (PTEN) using HepaRG (AID 2283523). As to conditions: mRNA level, 48 h; actives raise or lower the signal. The gist of the method: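 Read-out: TaqMan qRT-PCR of PTEN transcript, normalized to three housekeeping genes, fitted in both directions against 0.5% DMSO. Differentiated human HepaRG cultures received chemicals for 48 h, eight-point half-log series topping at 100 uM.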

Read-out in assay [2]: solute carrier (SLC22A1), SLC22A1 (gene 6580)
Description: LTEA_HepaRG_SLC22A1: Life Technologies and Expression Analysis (LTEA) Assay for solute carrier (SLC22A1) using HepaRG (AID 2283524).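 For AC50: differentiated human HepaRG liver cells in serum-free induction medium.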 As to conditions: mRNA level, 48 h; actives raise or lower the signal. The method, boiled down: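 Transcript level of SLC22A1 quantified by qRT-PCR (normalized to three housekeeping genes) after 48 h chemical exposure of HepaRG cells, eight concentrations up to 100 µM, half-log steps, 0.5% DMSO vehicle. Gain or loss relative to DMSO fitted bidirectionally.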

Read-out in assay [3]: Pyruvate Dehydrogenase Kinase 4 (PDK4), PDK4 (gene 5166)
Description: LTEA_HepaRG_PDK4: Life Technologies and Expression Analysis (LTEA) Assay for Pyruvate Dehydrogenase Kinase 4 (PDK4) using HepaRG (AID 2283525). The conditions noted are these: mRNA level, 48 h; actives raise or lower the signal. The gist of the method:
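Readout is qRT-PCR of PDK4 transcript, normalized to three housekeeping genes, with bidirectional fitting against 0.5% DMSO vehicle. Differentiated HepaRG cells were treated 48 h in serum-free induction medium, duplicate wells, eight-point half-log series topping at 100 uM.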

Read-out in assay [4]: Nuclear factor erythroid 2-related factor 2 (Homo sapiens) (UniProt Q16236)
Description: LTEA_HepaRG_NFE2L2: Life Technologies and Expression Analysis (LTEA) Assay for Nuclear factor erythroid 2-related factor 2 (NFE2L2) Transcription Factor using HepaRG (AID 2283527).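 Note: TaqMan qRT-PCR transcript level normalised to ACTB GAPDH and POLR2A housekeeping genes.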 The conditions noted are these: mRNA level, 48 h; actives raise or lower the signal. The gist of the method:
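NFE2L2 transcript level was read by qRT-PCR (housekeeping ACTB/GAPDH/POLR2A normalisation) after 48 h chemical treatment of HepaRG in serum-free induction medium. Duplicate 8-point half-log curves, top 100 uM, 0.5% DMSO vehicle; up- or down-regulation fitted against vehicle.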

Read-out in assay [5]: succinate dehydrogenase complex iron sulfur subunit B (SDHB), SDHB (gene 6390)
As to the kind of experiment: LTEA_HepaRG_SDHB: Life Technologies and Expression Analysis (LTEA) Assay for succinate dehydrogenase complex iron sulfur subunit B (SDHB) using HepaRG (AID 2283528). The conditions noted are these: mRNA level, 48 h; actives raise or lower the signal. The gist of the method:
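Readout is SDHB transcript level by qRT-PCR, normalised to three housekeeping genes and fitted bidirectionally against 0.5% DMSO vehicle. Human HepaRG cells were treated for 48 h at up to 100 uM.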

Read-out in assay [6]: Signal transducer and activator of transcription 3 (Homo sapiens) (UniProt P40763)
As to the kind of experiment: LTEA_HepaRG_STAT3: Life Technologies and Expression Analysis (LTEA) Assay for Signal transducer and activator of transcription (STAT3) using HepaRG (AID 2283529). The conditions noted are these: mRNA level, 48 h; actives raise or lower the signal. The gist of the method:
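STAT3 transcript quantified by qRT-PCR against three housekeeping genes (ACTB, GAPDH, POLR2A), fitted both directions relative to DMSO. HepaRG cultures exposed 48 h to eight half-log concentrations, top 100 uM, 0.5% DMSO, serum-free induction medium.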

Read-out in assay [7]: solute carrier (SLCO1B1), SLCO1B1 (gene 10599)
Description: LTEA_HepaRG_SLCO1B1: Life Technologies and Expression Analysis (LTEA) Assay for solute carrier (SLCO1B1) using HepaRG (AID 2283530). As to conditions: mRNA level, 48 h; actives raise or lower the signal. The gist of the method: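 Human HepaRG cultures treated for 48 h with an eight-concentration half-log series topping at 100 uM; SLCO1B1 measured by qRT-PCR and fitted bidirectionally relative to DMSO.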

Read-out in assay [8]: sulfotransferase 2A1 (SULT2A1), SULT2A1 (gene 6822)
As to the kind of experiment: LTEA_HepaRG_SULT2A1: Life Technologies and Expression Analysis (LTEA) Assay for sulfotransferase 2A1 (SULT2A1) using HepaRG (AID 2283531). The conditions noted are these: mRNA level, 48 h; actives raise or lower the signal. The gist of the method:
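Gene-expression endpoint in a human liver cell line: SULT2A1 mRNA change after 48 h chemical treatment, curves fitted in both directions relative to 0.5% DMSO vehicle. Concentrations spanned eight half-log steps from 100 uM.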

Read-out in assay [9]: Transforming Growth Factor (TGFA), TGFA (gene 7039)
Description: LTEA_HepaRG_TGFA: Life Technologies and Expression Analysis (LTEA) Assay for Transforming Growth Factor (TGFA) using HepaRG (AID 2283532). As to conditions: mRNA level, 48 h; actives raise or lower the signal. The method, boiled down:
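TGFA transcript quantified by qRT-PCR (Fluidigm arrays) against three housekeeping genes, after 48 hours chemical treatment of HepaRG cells. Top concentration 100 uM with half-log dilutions, 8 points, duplicates, 0.5% DMSO.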

Read-out in assay [10]: Transforming Growth Factor (TGFB1), TGFB1 (gene 7040)
Description: LTEA_HepaRG_TGFB1: Life Technologies and Expression Analysis (LTEA) Assay for Transforming Growth Factor (TGFB1) Transporter using HepaRG (AID 2283533). The conditions noted are these: mRNA level, 48 h; actives raise or lower the signal. The gist of the method: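 Eight-point concentration-response (max 100 uM, half-log) in HepaRG under serum-free induction conditions, 48 h. TGFB1 mRNA by qRT-PCR, housekeeping-normalized.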

Read-out in another assay: TIMP1, TIMP1 (gene 7076)
As to the kind of experiment: LTEA_HepaRG_TIMP1: Life Technologies and Expression Analysis (LTEA) Assay for TIMP1 using HepaRG (AID 2283534).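 Note: TaqMan qRT-PCR signal normalized to ACTB GAPDH and POLR2A housekeeping genes.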 As to conditions: mRNA level, 48 h; actives raise or lower the signal. The method, boiled down:
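TIMP1 induction or repression in HepaRG cells after 48 h chemical exposure (eight concentrations, highest 100 uM), assessed by normalized qRT-PCR with bidirectional fitting to DMSO controls.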

Read-out in assay [11]: Tumor necrosis factor receptor 1 (TNFRSF1A), TNFRSF1A (gene 7132)
Description: LTEA_HepaRG_TNFRSF1A: Life Technologies and Expression Analysis (LTEA) Assay for Tumor necrosis factor receptor 1 (TNFRSF1A) using HepaRG (AID 2283535). The conditions noted are these: mRNA level, 48 h; actives raise or lower the signal. The method, boiled down: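 Assay uses 48 h chemical treatment of differentiated HepaRG monolayers, tested in duplicate at eight concentrations from 100 uM downward in 0.5% DMSO. mRNA is normalized to ACTB, GAPDH and POLR2A, with induction or suppression fitted relative to vehicle.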

Read-out in assay [12]: Thyroid Hormone Responsive (THRSP), THRSP (gene 7069)
Description: LTEA_HepaRG_THRSP: Life Technologies and Expression Analysis (LTEA) Assay for Thyroid Hormone Responsive (THRSP) using HepaRG (AID 2283536). The conditions noted are these: mRNA level, 48 h; actives raise or lower the signal. The gist of the method: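 THRSP transcript quantified by Fluidigm qRT-PCR against three housekeeping genes after 48 h chemical exposure of HepaRG cells in serum-free induction medium; eight-point half-log series, top 100 uM, 0.5% DMSO vehicle, duplicate wells.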

Read-out in assay [13]: Cellular tumor antigen p53 (Homo sapiens) (UniProt P04637)
As to the kind of experiment: LTEA_HepaRG_TP53: Life Technologies and Expression Analysis (LTEA) Assay for Tumor Protein P53 (TP53) using HepaRG (AID 2283537). The conditions noted are these: mRNA level, 48 h; actives raise or lower the signal. The gist of the method: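 Read-out is TP53 transcript level by microfluidic qRT-PCR, normalised to three housekeeping genes and fitted bidirectionally against DMSO. Human HepaRG cells received compounds for 48 h, highest concentration 100 uM.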

Read-out in assay [14]: UDP glucuronosyltransferase (UGT1A1), UGT1A1 (gene 54658)
Description: LTEA_HepaRG_UGT1A1: Life Technologies and Expression Analysis (LTEA) Assay for UDP glucuronosyltransferase (UGT1A1) using HepaRG (AID 2283538). The conditions noted are these: mRNA level, 48 h; actives raise or lower the signal. The gist of the method: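 HepaRG, 48 h chemical exposure (top 100 uM, half-log 8-pt, 0.5% DMSO vehicle), duplicate wells; qRT-PCR (TaqMan, Fluidigm array) for UGT1A1 mRNA, housekeeping-normalized; bidirectional curve fit vs DMSO baseline.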

Read-out in assay [15]: UDP glucuronosyltransferase (UGT1A6), UGT1A6 (gene 54578)
Description: LTEA_HepaRG_UGT1A6: Life Technologies and Expression Analysis (LTEA) Assay for UDP glucuronosyltransferase (UGT1A6) using HepaRG (AID 2283539). As to conditions: mRNA level, 48 h; actives raise or lower the signal. The gist of the method: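 Measures mRNA change in HepaRG hepatic cells exposed 48 h to chemicals (eight-point, maximum 100 uM, 0.5% DMSO vehicle) in serum-free induction medium. Expression normalized to endogenous controls; DMSO served as negative control and baseline.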

Read-out in assay [16]: X-box binding protein 1 (XBP1), XBP1 (gene 7494)
Description: LTEA_HepaRG_XBP1: Life Technologies and Expression Analysis (LTEA) Assay for X-box binding protein 1 (XBP1) using HepaRG (AID 2283540). The conditions noted are these: mRNA level, 48 h; actives raise or lower the signal. The method, boiled down: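 Eight concentrations (half-log, highest 100 uM, 0.5% DMSO) tested in duplicate on HepaRG cells over 48 h in serum-free induction medium; qRT-PCR of XBP1 normalised to ACTB, GAPDH, POLR2A.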

Assay [17] in a line: LTEA_HepaRG_LDH_cytotoxicity: Cytotoxicity Assessment in the Life Technologies and Expression Analysis (LTEA) Assay (AID 2283563; active = hit-call score of the fitted dose curve at least 0.9, where 1 is the maximum). The gist of the method: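 Spent-medium LDH after 48 h chemical exposure of HepaRG cells in serum-free induction medium; eight concentrations, half-log dilutions from 100 uM, duplicate wells, fitted upward relative to 0.5% DMSO.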
Read-out in assay [18]: NAD(P)H dehydrogenase [quinone] 1 (NQO1), NQO1 (gene 1728)
Description: LTEA_HepaRG_NQO1: Life Technologies and Expression Analysis (LTEA) Assay for NAD(P)H dehydrogenase [quinone] 1 (NQO1) using HepaRG (AID 2283526). The conditions noted are these: mRNA level, 48 h; actives raise or lower the signal. The method, boiled down:
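qRT-PCR read-out (Fluidigm TaqMan), normalized to three housekeeping genes, after 48 h chemical exposure of HepaRG cells. Concentrations: eight points, top 100 uM, half-log steps, 0.5% DMSO vehicle. Gain or loss of signal fitted relative to DMSO.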

The nature of assay [19]: ATG_XTT_Cytotoxicity: Cytotoxicity Assessment in the Attagene TRANS-FACTORIAL HepG2 Assay (AID 2283584; active = hit-call score of the fitted dose curve at least 0.9, where 1 is the maximum). The method, boiled down: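 24 h chemical exposure of reporter-transfected HepG2; XTT signal loss vs DMSO indicates cytotoxicity.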

Records with an inconclusive call do not appear. Activity calls are given as the source filed them. Rule for the calls, unless noted: active = hit-call score of the fitted dose curve at least 0.9, where 1 is the maximum; inactive = score below 0.9.

Sequence of Signal transducer and activator of transcription 3 (Homo sapiens) (P40763 whole entry, looked up): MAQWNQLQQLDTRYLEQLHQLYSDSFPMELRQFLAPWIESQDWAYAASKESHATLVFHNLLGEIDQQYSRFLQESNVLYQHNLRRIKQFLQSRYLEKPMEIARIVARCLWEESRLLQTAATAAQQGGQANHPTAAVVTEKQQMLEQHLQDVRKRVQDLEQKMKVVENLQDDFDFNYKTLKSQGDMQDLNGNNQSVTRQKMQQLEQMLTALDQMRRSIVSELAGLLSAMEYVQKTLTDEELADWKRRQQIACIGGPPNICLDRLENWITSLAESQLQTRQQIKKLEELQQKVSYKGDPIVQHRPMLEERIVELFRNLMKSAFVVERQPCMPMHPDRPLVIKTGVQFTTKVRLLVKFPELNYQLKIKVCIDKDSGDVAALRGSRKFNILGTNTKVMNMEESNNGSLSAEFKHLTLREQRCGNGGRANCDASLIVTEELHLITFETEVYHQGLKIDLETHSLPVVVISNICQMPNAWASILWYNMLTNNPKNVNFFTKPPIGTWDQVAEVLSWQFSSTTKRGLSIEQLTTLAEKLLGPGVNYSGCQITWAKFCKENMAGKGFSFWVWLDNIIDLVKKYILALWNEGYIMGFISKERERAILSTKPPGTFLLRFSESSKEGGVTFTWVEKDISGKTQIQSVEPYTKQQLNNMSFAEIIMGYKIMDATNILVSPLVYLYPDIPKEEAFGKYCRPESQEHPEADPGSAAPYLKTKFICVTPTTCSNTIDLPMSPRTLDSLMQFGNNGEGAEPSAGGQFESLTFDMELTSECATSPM
Sequence of Nuclear factor erythroid 2-related factor 2 (Homo sapiens) (Q16236 whole entry, looked up): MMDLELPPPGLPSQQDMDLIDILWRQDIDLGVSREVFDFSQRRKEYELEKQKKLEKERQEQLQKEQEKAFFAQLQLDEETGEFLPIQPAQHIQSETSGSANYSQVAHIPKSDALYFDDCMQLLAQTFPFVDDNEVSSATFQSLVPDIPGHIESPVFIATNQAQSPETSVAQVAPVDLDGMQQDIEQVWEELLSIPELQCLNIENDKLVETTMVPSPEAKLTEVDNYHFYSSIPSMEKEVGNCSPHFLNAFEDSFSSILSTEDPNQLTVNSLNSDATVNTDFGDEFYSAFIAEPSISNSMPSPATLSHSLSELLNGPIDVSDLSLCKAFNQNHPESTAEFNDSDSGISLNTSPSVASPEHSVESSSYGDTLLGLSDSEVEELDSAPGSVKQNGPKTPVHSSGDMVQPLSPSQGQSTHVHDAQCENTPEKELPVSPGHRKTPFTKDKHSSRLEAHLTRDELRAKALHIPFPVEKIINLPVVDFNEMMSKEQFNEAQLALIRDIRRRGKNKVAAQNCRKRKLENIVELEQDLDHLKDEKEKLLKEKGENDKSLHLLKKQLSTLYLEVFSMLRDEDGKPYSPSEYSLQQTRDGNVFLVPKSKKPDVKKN
Sequence of Cellular tumor antigen p53 (Homo sapiens) (P04637 whole entry, looked up): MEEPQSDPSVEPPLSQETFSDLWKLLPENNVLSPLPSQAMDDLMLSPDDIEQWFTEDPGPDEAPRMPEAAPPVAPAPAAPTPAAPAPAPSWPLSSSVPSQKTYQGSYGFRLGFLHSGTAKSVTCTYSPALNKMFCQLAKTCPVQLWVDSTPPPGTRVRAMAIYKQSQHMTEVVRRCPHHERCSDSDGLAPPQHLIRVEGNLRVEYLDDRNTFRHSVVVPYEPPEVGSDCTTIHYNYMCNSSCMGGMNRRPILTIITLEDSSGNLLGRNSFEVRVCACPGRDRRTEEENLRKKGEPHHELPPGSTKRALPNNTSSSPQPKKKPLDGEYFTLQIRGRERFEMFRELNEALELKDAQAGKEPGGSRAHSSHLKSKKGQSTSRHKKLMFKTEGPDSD

Turning to `O=C(O)CCN(C1(C(=O)NO)CCCC1)S(=O)(=O)c1ccc(Oc2ccc(F)cc2)cc1`, the result in assay [1], in assay [2], in assay [3], in assay [4], in assay [5] and in [6] was inactive. Also, the outcome in [7] is “inactive”; in assay [8], “inactive”; in assay [9], “inactive”; in assay [10] it was “inactive”; with TIMP1, TIMP1 (gene 7076), “inactive”; in assay [11], “inactive”. The compound was classed as inactive in assay [12], in [13], in assay [14], in assay [15], in assay [16] and in [17].

As usually defined, the AC50 is the concentration giving half of the maximal activity seen. On to `O=c1n(CC2CO2)c(=O)n(CC2CO2)c(=O)n1CC1CO1` (centres undefined), for which the result in [1], in [2], in assay [3], in assay [18], in [4] and in assay [5] was inactive. Also, the outcome in assay [6] was “inactive”; in assay [7], “inactive”; in [8], “inactive”; in assay [9], “inactive”; in [10], “inactive”; with TIMP1, TIMP1 (gene 7076), “inactive”. Also, the compound was called inactive in assay [11], in assay [14], in [15], in [17] and in assay [19]. In addition, in assay [13], the AC50 is 90.1 µM (active).

For the compound `CC(C)CC(C)(O)C#CC(C)(O)CC(C)C` (centres undefined), the compound was called inactive in [1], in assay [2], in [3], in assay [18], in assay [4] and in [5]. For the same compound, the outcome was “inactive” in assay [6]; “inactive” in [7]; “inactive” in assay [8]; “inactive” in assay [9]; “inactive” in assay [10]; “inactive” in the assay with TIMP1, TIMP1 (gene 7076). Further, the outcome in assay [11], in assay [13], in assay [14], in assay [15], in [16] and in assay [17] was inactive. The call in [19] was inactive.

For the compound `Cn1cnc([N+](=O)[O-])c1Sc1ncnc2nc[nH]c12`, the compound was classed as inactive in [1], in [18], in [4], in [5], in [6] and in [8]. The outcome in assay [9] is “inactive”; in the assay with TIMP1, TIMP1 (gene 7076), “inactive”; in assay [11], “inactive”; in assay [13], “inactive”; in [16], “inactive”; in assay [17], “inactive”. The result in [19] was inactive. The AC50 in assay [2] was 16.1 µM (active); in [3], 6.61 µM (active); in assay [7] it was 1.62 µM (active); in [10] it was 12.8 µM (active); in [14], 0.754 µM (active); in assay [15], 3.9 µM (active).
